According to PubChem BioAssay (EPA / NIEHS):
Several values for one entry are separate records, joined by “and”; a condition that tells them apart may be missing. Identical values can stand only once. Records with an inconclusive call do not appear. More than one record can exist for a structure, and the calls need not agree. Activity calls are given as the source filed them. Rule for the calls, unless noted: active = hit-call score of the fitted dose curve at least 0.9, where 1 is the maximum; inconclusive = response in the unintended direction; inactive = score below 0.9.

Tests used:
[1] = read-out: Cellular tumor antigen p53 (Homo sapiens) (UniProt P04637); test: LTEA_HepaRG_TP53: Life Technologies and Expression Analysis (LTEA) Assay for Tumor Protein P53 (TP53) using HepaRG (AID 2283537; active = hit-call score of the fitted dose curve at least 0.9, where 1 is the maximum; inactive = score below 0.9); conditions: mRNA level, 48 h; actives raise or lower the signal
Summary of the method: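 TP53 transcript measured by qRT-PCR, normalized to three housekeeping genes, after 48 h treatment of human HepaRG cultures with chemicals from 100 uM downward in half-log steps (0.5% DMSO vehicle, serum-free induction medium). Up- or down-regulation fitted against DMSO.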

[2] = read-out: UDP glucuronosyltransferase (UGT1A1), UGT1A1 (gene 54658); test: LTEA_HepaRG_UGT1A1: Life Technologies and Expression Analysis (LTEA) Assay for UDP glucuronosyltransferase (UGT1A1) using HepaRG (AID 2283538; active = hit-call score of the fitted dose curve at least 0.9, where 1 is the maximum; inactive = score below 0.9); conditions: mRNA level, 48 h; actives raise or lower the signal
Summary of the method: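 Readout is UGT1A1 transcript level by qRT-PCR, normalized to three housekeeping genes, after 48 h chemical treatment of HepaRG cells. Concentrations ran from 100 uM down in half-log steps with 0.5% DMSO, and gain or loss relative to DMSO was fitted.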

[3] = read-out: UDP glucuronosyltransferase (UGT1A6), UGT1A6 (gene 54578); test: LTEA_HepaRG_UGT1A6: Life Technologies and Expression Analysis (LTEA) Assay for UDP glucuronosyltransferase (UGT1A6) using HepaRG (AID 2283539; active = hit-call score of the fitted dose curve at least 0.9, where 1 is the maximum; inactive = score below 0.9); conditions: mRNA level, 48 h; actives raise or lower the signal
Summary of the method: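 Expression was quantified by TaqMan qRT-PCR on Fluidigm arrays with ACTB/GAPDH/POLR2A normalization and bidirectional fitting against 0.5% DMSO. HepaRG cells (~100,000/well) were treated in duplicate for 48 h at eight half-log concentrations up to 100 uM in serum-free induction medium.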

[4] = read-out: X-box binding protein 1 (XBP1), XBP1 (gene 7494); test: LTEA_HepaRG_XBP1: Life Technologies and Expression Analysis (LTEA) Assay for X-box binding protein 1 (XBP1) using HepaRG (AID 2283540; active = hit-call score of the fitted dose curve at least 0.9, where 1 is the maximum; inactive = score below 0.9); conditions: mRNA level, 48 h; actives raise or lower the signal
Summary of the method: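 XBP1 transcript by qRT-PCR (housekeeping-normalized: ACTB, GAPDH, POLR2A) after 48 h chemical treatment of HepaRG cells, 8-point half-log series topping at 100 uM, vehicle 0.5% DMSO. Gain and loss of signal fitted relative to DMSO.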

[5] = LTEA_HepaRG_LDH_cytotoxicity: Cytotoxicity Assessment in the Life Technologies and Expression Analysis (LTEA) Assay (AID 2283563);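 for AC50: LDH activity released into spent culture medium as a marker of cell death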
Summary of the method: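 LDH release into culture medium read after 48 h chemical treatment of HepaRG cells. Duplicate wells, eight-point half-log series topping at 100 uM, 0.5% DMSO vehicle and baseline.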

[6] = ATG_XTT_Cytotoxicity: Cytotoxicity Assessment in the Attagene TRANS-FACTORIAL HepG2 Assay (AID 2283584);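 for AC50: cells exposed to compound for 24 h before reading; active means loss of viability signal versus DMSO baseline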
Summary of the method: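 Viability endpoint from XTT after 24 h chemical exposure of reporter-transfected human HepG2 liver cells; signal loss fitted relative to DMSO negative control.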

[7] = TOX21_p53_BLA_p2_viability: Viability Assessment in the Tox21 HCT-116 p53 Agonism Beta-lactamase Assay, Phase 2 (AID 2283591);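 note: compound exposure lasted 16 h at 37 °C; actives lower the ATP signal meaning cytotoxicity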
Summary of the method: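 HCT-116 p53-bla cells (4000/well) rested 5 h at 37C, then received compounds in DMSO (217-fold dilution) for 16 h at 37C, 5% CO2. After the CCF4 read, CellTiter-Glo was added; ATP luminescence was read after 30 min at room temperature.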

[8] = target: Cellular tumor antigen p53 (Homo sapiens) (UniProt P04637); test: TOX21_p53_BLA_p2_ratio: Tox21 HCT-116 p53 Agonism Beta-lactamase Assay, Ratio, Phase 2 (AID 2283592)
Summary of the method: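 Gain-of-signal p53 agonism was scored from the beta-lactamase FRET ratio (460/530 nm, 405 nm excitation) in HCT116 cells treated 16 h at 37C, 5% CO2, with DMSO serving as negative control and baseline.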

[9] = TOX21_p53_BLA_p3_viability: Viability Assessment in the Tox21 HCT-116 p53 Agonism Beta-lactamase Assay, Phase 3 (AID 2283593);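 note: cells exposed to compound for 16 h before reading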
Summary of the method: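 HCT-116 cells (4000/well) rested 5 h at 37C, then got DMSO compounds by pin tool (217-fold dilution) for 16 h at 37C, 5% CO2. After the bla read, CellTiter-Glo was added and luminescence read at 30 min, room temperature.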

[10] = target: Cellular tumor antigen p53 (Homo sapiens) (UniProt P04637); test: TOX21_p53_BLA_p3_ratio: Tox21 HCT-116 p53 Agonism Beta-lactamase Assay, Ratio, Phase 3 (AID 2283596)
Summary of the method: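 HCT116 p53-bla cells (4000/well) given compound in DMSO (217-fold dilution) after 5 h, incubated 16 h at 37C. CCF4-AM substrate 2 h at room temperature; 460/530 nm emission ratio, gain fitted against DMSO.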

[11] = TOX21_p53_BLA_p4_viability: Viability Assessment in the Tox21 HCT-116 p53 Agonism Beta-lactamase Assay, Phase 4 (AID 2283597);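 note: hits lower the luminescence signal meaning cytotoxicity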
Summary of the method: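 Following a 16 h exposure at 37C, the treated HCT116 wells were first read for the FRET ratio. They were then lysed with CellTiter-Glo, and ATP luminescence was recorded after 30 min at room temperature.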

[12] = target: Cellular tumor antigen p53 (Homo sapiens) (UniProt P04637); test: TOX21_p53_BLA_p5_ratio: Tox21 HCT-116 p53 Agonism Beta-lactamase Assay, Ratio, Phase 5 (AID 2283599)
Summary of the method: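 HCT-116 cells carrying a p53-inducible beta-lactamase reporter were seeded at 4000 cells/well and dosed after 5 h with compound in DMSO (217-fold dilution). After 16 h at 37C, CCF4-AM substrate was added for 2 h, and the 460/530 nm emission ratio was scored as gain-of-signal versus DMSO.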

[13] = TOX21_p53_BLA_p5_viability: Viability Assessment in the Tox21 HCT-116 p53 Agonism Beta-lactamase Assay, Phase 5 (AID 2283600)
Summary of the method: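 After the 460/530 nm beta-lactamase measurement, the wells received an ATP-detection luciferase reagent; signal was read 30 min later at RT. Compound treatment lasted 16 h on cells pre-incubated 5 h post-seeding.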

[14] = target: Cellular tumor antigen p53 (Homo sapiens) (UniProt P04637); test: TOX21_p53_BLA_p4_ratio: Tox21 HCT-116 p53 Agonism Beta-lactamase Assay, Ratio, Phase 4 (AID 2283601)
Summary of the method: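 HCT116 cells carrying an inducible beta-lactamase reporter were plated at 4000 cells/well, rested 5 h, then exposed to compounds in DMSO (217-fold dilution) for 16 h at 37C. CCF4-AM substrate was loaded 2 h at room temperature; 460/530 nm emission ratio scored gain-of-signal versus DMSO.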

[15] = Tanguay_ZF_120hpf_AXIS_legacy: (Legacy) Oregon State University Tanguay Lab 120 Hour Post-fertilization zebrafish Assay for Body Axis Malformation (AID 2283635);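 for AC50: potency for an increased fraction of larvae scored with body axis malformation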
Summary of the method: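 Binary scoring of axis defects at 120 hpf under brightfield, fitted positive versus DMSO. Tropical 5D embryos, chorion removed by pronase at 4 hpf, were singly exposed in sealed, dark plates at 28C from 6 hpf; DMSO 0.64% final.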

[16] = Tanguay_ZF_120hpf_EYE_legacy: (Legacy) Oregon State University Tanguay Lab 120 Hour Post-fertilization zebrafish Assay for Eye Malformation (AID 2283636);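 note: binary presence or absence of eye malformation scored by brightfield in 120 hpf larvae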
Summary of the method: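 Dechorionated wild-type Tropical 5D zebrafish embryos were exposed statically from 6 hpf, one per well, to 120 hpf at 28C in sealed, foil-covered plates with 0.64% DMSO. Eye malformation was scored present/absent by brightfield microscopy against DMSO controls.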

[17] = Tanguay_ZF_120hpf_SNOU_legacy: (Legacy) Oregon State University Tanguay Lab 120 Hour Post-fertilization zebrafish Assay for Snout Malformation (AID 2283637)
Summary of the method: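 Tropical 5D wild-type zebrafish embryos, dechorionated with pronase at 4 hpf, were exposed singly from 6 hpf to 120 hpf statically at 28C in 0.64% DMSO. Snout malformation was scored present/absent by brightfield microscopy, fitted against DMSO.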

[18] = Tanguay_ZF_120hpf_JAW_legacy: (Legacy) Oregon State University Tanguay Lab 120 Hour Post-fertilization zebrafish Assay for Jaw Malformation (AID 2283638);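 for AC50: active means more embryos with jaw malformation than DMSO controls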
Summary of the method: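 Binary jaw-malformation call at 120 hpf by brightfield microscopy. Embryos (Tropical 5D strain, chorion removed at 4 hpf) were dosed statically at 6 hpf, one per well, at 28C with 0.64% DMSO. Embryos that died were not scored.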

[19] = Tanguay_ZF_120hpf_MORT_legacy: (Legacy) Oregon State University Tanguay Lab 120 Hour Post-fertilization zebrafish Assay for Mortality (AID 2283633)
Summary of the method: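 Static waterborne exposure from 6 to 120 hpf at 28C of single dechorionated wild-type (5D) embryos per well, 0.64% DMSO final. Death recorded present/absent by brightfield at 24 and 120 hpf.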

[20] = Tanguay_ZF_120hpf_YSE_legacy: (Legacy) Oregon State University Tanguay Lab 120 Hour Post-fertilization zebrafish Assay for Yolk Sac Edema (AID 2283634);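 for AC50: actives raise the incidence of yolk sac edema above the DMSO baseline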
Summary of the method: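 Presence or absence of yolk sac edema was recorded at 120 hpf in surviving larvae. These were wild-type Tropical 5D embryos, chorion removed at 4 hpf, held in static exposure at 28C from 6 hpf with 0.64% DMSO vehicle.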

Measured: AC50

Cellular tumor antigen p53 (Homo sapiens), sequence (P04637 whole entry, looked up): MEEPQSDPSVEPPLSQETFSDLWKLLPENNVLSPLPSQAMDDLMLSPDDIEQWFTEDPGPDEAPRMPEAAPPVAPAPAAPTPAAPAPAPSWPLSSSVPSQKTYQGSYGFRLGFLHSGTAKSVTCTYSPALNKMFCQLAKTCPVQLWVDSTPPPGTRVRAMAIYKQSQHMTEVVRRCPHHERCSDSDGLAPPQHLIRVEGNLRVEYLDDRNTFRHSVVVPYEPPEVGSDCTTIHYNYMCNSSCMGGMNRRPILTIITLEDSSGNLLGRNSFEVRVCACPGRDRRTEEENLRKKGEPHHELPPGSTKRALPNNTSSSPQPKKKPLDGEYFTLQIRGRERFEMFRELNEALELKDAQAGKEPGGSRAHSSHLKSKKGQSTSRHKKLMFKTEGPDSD

Cc1[nH]cnc1C[C@H]1CCc2c(C)c3ccccc3n2C1=O
active: [1] 73.7 µM | [2] 64.3 µM | [3] 33.5 µM | [4] 10.4 µM | [5] 27.6 µM | [10] 63.9 µM | [11] 41 µM
inactive: [6] | [7] | [8] | [9] | [11] | [12] | [13] | [14] | [15] | [16] | [17] | [18]

Nc1cccc(N)c1
not listed: [16] | [20]
inactive: all other assays above

COc1ccc(-n2nc(C(F)F)cc2-c2ccc(S(C)=O)cc2)cc1 (stereo unspecified)
active: [2] 39.6 µM | [15] 47 µM | [16] 51.6 µM | [17] 40.4 µM | [18] 46.7 µM
not listed: [10] | [13] | [14] | [19] | [20]
inactive: all other assays above

O=C(CCCCCCCCc1cccnc1)N1CCC(C=C(c2ccccc2)c2ccccc2)CC1
active: [1] 22.9 µM | [2] 32.9 µM | [3] 33.6 µM | [4] 30.9 µM | [5] 36.8 µM | [6] 33.8 µM | [7] 10 µM | [9] 28.2 µM | [13] 13.9 µM
inactive: [8] | [11] | [12] | [14] | [20] | [15] | [16] | [18]

O=P(OC(CCl)CCl)(OC(CCl)CCl)OC(CCl)CCl
active: [1] 86.6 µM | [2] 88.6 µM | [3] 10.1 µM | [11] 53.8 µM | [20] 25.4 µM | [15] 35.3 µM | [16] 36.7 µM | [18] 36.3 µM
not listed: [17] | [19]
inactive: all other assays above

CC(C)c1cccc(C(C)C)c1N1C(=O)c2ccc(O)cc2C1=O
active: [2] 10.8 µM | [7] 66.7 µM | [8] 1.77 µM | [9] 74.9 µM | [11] 68.4 µM | [12] 2.05 µM | [13] 79 µM | [14] 69.5 µM
not listed: [10] | [16] | [17] | [19]
inactive: all other assays above

O=C1CCCCCN1
not listed: [15] | [16] | [17]
inactive: all other assays above

C=CCCCCCCCCC(=O)O
not listed: [10]
inactive: all other assays above

O=c1n(CC2CO2)c(=O)n(CC2CO2)c(=O)n1CC1CO1 (stereo unspecified)
inactive: [2] | [3] | [4] | [5] | [6] | [7] | [9] | [11] | [13] | [19] | [15] | [16] | [18]
active: [1] 90.1 µM | [8] 19.6 µM and 9.81 µM and 20.5 µM | [9] 74.3 µM | [11] 51.2 µM | [12] 32.2 µM and 10.7 µM and 22.6 µM | [14] 33.7 µM and 32.1 µM and 23.5 µM

O=C(O)c1cc(N=Nc2ccc(S(=O)(=O)Nc3ccccn3)cc2)ccc1O
not listed: [19] | [20]
inactive: all other assays above

Cc1ccc(S(=O)(=O)O)cc1C
not listed: [13] | [19] | [20]
inactive: all other assays above

O=C(OC[C@H]1O[C@@H](OC(=O)c2cc(O)c(O)c(OC(=O)c3cc(O)c(O)c(O)c3)c2)[C@H](OC(=O)c2cc(O)c(O)c(OC(=O)c3cc(O)c(O)c(O)c3)c2)[C@@H](OC(=O)c2cc(O)c(O)c(OC(=O)c3cc(O)c(O)c(O)c3)c2)[C@@H]1OC(=O)c1cc(O)c(O)c(OC(=O)c2cc(O)c(O)c(O)c2)c1)c1cc(O)c(O)c(OC(=O)c2cc(O)c(O)c(O)c2)c1
inactive: [4] | [5] | [6] | [9] | [13] | [20] | [15] | [16] | [18]
active: [1] 4.95 µM | [2] 4.66 µM | [3] 5.4 µM | [7] 17.2 µM and 5.28 µM | [8] 12.9 µM and 6.14 µM | [9] 6.6 µM | [11] 14.1 µM and 3.93 µM | [12] 17 µM and 10.6 µM | [13] 6.49 µM | [14] 7.98 µM and 3.2 µM

CC(C)CC(C)(O)C#CC(C)(O)CC(C)C (stereo unspecified)
not listed: [12] | [17] | [20]
inactive: all other assays above

CC(=O)OC[C@H]1O[C@@](COC(C)=O)(O[C@H]2O[C@H](COC(C)=O)[C@@H](OC(C)=O)[C@H](OC(C)=O)[C@H]2OC(C)=O)[C@@H](OC(C)=O)[C@@H]1OC(C)=O
not listed: [13] | [14] | [17]
inactive: all other assays above
